Screening data (PubChem BioAssay)
FMDV antiviral – High Throughput Screening for Foot and Mouth Disease Virus Antivirals | FMDV antiviral cell-based qHTS | Potency, µM (doses to about 57.9 µM), for inactives: at the highest dose activity change, negative = inhibition, most hits filed as inhibitors | actives 1.2% (n = 410,000); calls by dose curve; tested in HEK293T cells; also: read-out not given here; potency is read from the fitted curve at half-maximal effect; nearly all actives have a fitted effect of over 45% in size
HCMV antiviral – qHTS Assay for inhibitors of the human cytomegalovirus (HCMV); activity change, negative = inhibition, % at 57.5 µM; HFF cells, HCMV-luciferase reporter, 72 h; active compounds read low; actives 4.5% (n = 410,000); in the data active = activity change below about -60%; inconclusive = no clear call, values can overlap the other calls; inactive = above about -39%
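Cell-based, HFFs, 1000 cells/well, 16 h 37C; cpds in DMSO + HCMV-luc, MOI 1 PFU/cell; 72 h 37C; OneGlo luminescence after 5 min RT; norm. to buffer vs Salinomycin 10uM.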
Vaccinia Venus – qHTS for Stage-Specific Inhibitors of Vaccinia Orthopoxvirus: Venus Reporter Primary qHTS. Potency, µM (doses to about 36.5 µM), without a hit: at the highest dose activity change, negative = inhibition, hits mostly inhibitors. Vaccinia virus Venus reporter expression, fluorescence. actives 0.46% (n = 330,000). AID 720580, 2013; calls by dose curve; tested in A549 cells; also: potency is read from the fitted curve at half-maximal effect; nearly all actives have a fitted effect of over 30% in size
HCV inhibitor – qHTS Assay for Inhibitors of Hepatitis C Virus (HCV); Huh7.5.1 HCVcc-Cre infection, luciferase reporter, 44 h; Potency, µM (doses to about 41.8 µM), for inactives: at the highest dose activity change, negative = inhibition, actives largely listed as inhibitors; actives 3.4% (n = 340,000); active = well fitted inhibition curve with a large enough effect; inconclusive = small, poorly fitted or top-dose-only effect, or another doubt; inactive = no such curve, though single readings can be large or run the other way; also: potency is read from the fitted curve at half-maximal effect
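HCVcc-Cre virus at an moi near 0.5 was added right after compound to cells cultured 4 h from seeding (1,000 cells/well). Luciferase activity was determined 44 h later, 15 min after substrate addition at RT.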
VACV mCherry inh – qHTS for Stage-Specific Inhibitors of Vaccinia Orthopoxvirus: mCherry Reporter Primary qHTS | Vaccinia virus mCherry reporter infection, fluorescence | Potency, µM (doses to about 36.5 µM), for inactives: at the top dose activity change, negative = inhibition, actives largely listed as inhibitors | actives 0.63% (n = 310,000); calls by dose curve; tested in A549 cells; also: potency is read from the fitted curve at half-maximal effect; nearly all actives have a fitted effect of over 35% in size
An asterisk follows results filed as active; i = inactive; ? = inconclusive; nt = not tested or not shown; [ ] = remark or other dose. Only some compounds are listed: those with a hit (about 7.3% of all), similar ones and a draw of the others. % is scaled to controls: 0 for no effect and ±100 for the full control effect.

SMILES	FMDV antiviral	HCMV antiviral	Vaccinia Venus	HCV inhibitor	VACV mCherry inh
COc1ccccc1NC(=O)c1ccc([N+](=O)[O-])o1	-26%	-63*	nt	-24%	nt
CCc1cccc(CC)c1NC(=O)Cc1csc(C)n1	-16%	-6	6%	nt	7%
CCc1c(-c2ccccc2)nc2sc3c(c2c1N)CCCC3	-50%	-92*	?	25µM*	?
Cc1ccc(C(=O)N/C(=C\c2ccc(-c3ccc(Br)cc3)o2)C(=O)NCCCN(C)C)cc1	?	-101*	nt	2µM*	nt
O=C1c2cccc3cc([N+](=O)[O-])cc(c23)C(=O)N1/N=C/c1ccc(O)cc1O	?	-79*	158%	?	125%
COc1cccc(NC(CNS(=O)(=O)c2ccc(C)cc2)c2ccccc2)c1 (stereo unspecified)	-11%	-22	-16%	nt	-28%
Cn1cccc1C(=O)NC(=O)COC(=O)c1ccc(S(C)(=O)=O)c([N+](=O)[O-])c1	32µM*	nt	-9%	?	-9%
Cc1ccc(S(=O)(=O)N(Cc2nc(-c3cccc(C)c3)no2)C2CCCCC2)cc1	26%	-14	-21%	nt	-18%
Cn1nnnc1SCCCNCc1cc(Br)ccc1OCc1ccccc1	?	-63*	-29%	nt	-27%
O=C(Nc1cc(C(=O)N2CCN(CCO)CC2)c2c(c1)ncn2C1CCCC1)c1ccccc1	-12%	nt	0%	nt	-3%
Cc1cccc(OCCN2C(=O)C(=O)c3cc(C)ccc32)c1	7%	-89*	4%	?	?
Cc1ccc(NC2=CC(=O)C(=O)c3ccccc32)c(C)c1	?	-96*	nt	?	nt
COc1ccc(S(=O)(=O)Nc2ccc(Nc3ccccc3)cc2)cc1	7%	-70*	nt	?	nt
Cc1cccc(N=c2oc3cc(O)ccc3cc2C(N)=O)c1	4%	-61*	?	?	-22%
COc1ccc(CNC(=O)c2cccc3c(-c4cccc(C(N)=O)c4)coc23)cc1OC	7.9µM*	-94*	-30%	nt	-4%
COc1cccc(Cn2c(=O)n(Cc3ccco3)c(=O)c3oc4ccccc4c32)c1	-30%	-40	-8%	nt	i
CCC(=O)NC(c1ccco1)c1cc(Cl)c2ccccc2c1O (stereo unspecified)	-12%	?	nt	nt	nt
C=C(C)CSc1nc2c(c(=O)[nH]c(=O)n2C)n1Cc1ccccc1	-9%	-18	?	?	?
CC(=O)c1ccc(-c2ccccc2C2=CC(=O)CC(C)(C)C2=O)cc1	nt	-18	nt	nt	nt
O=C(CCc1nc2ccccc2c(=O)[nH]1)N1CCN(C/C=C/c2ccccc2)CC1	20µM*	13	nt	?	nt
NNC(=O)Cn1c(COc2ccc(Cl)cc2)nc2ccccc21	19%	-9	-10%	11µM*	-20%
CN1C(=O)c2ccccc2Sc2ccc(NC(=O)N3CCN(c4ccccc4)CC3)cc21	?	-76*	?	nt	?
CCOc1cc(CNCCCN2CCOCC2)cc(Br)c1OCc1ccccc1Cl	-29%	?	?	3.5µM*	?
COc1ccc(-n2nc(C(=O)Nc3ccc(Cl)cn3)c3c4ccccc4n(C)c3c2=O)cc1Cl	-11%	10	-2%	nt	-3%
O=C(Nc1ccc2c(c1)OCCO2)C1CCN(S(=O)(=O)c2cccc3nsnc23)CC1	-25%	-2	-3%	13%	-9%
SMILES	FMDV antiviral	HCMV antiviral	Vaccinia Venus	HCV inhibitor	VACV mCherry inh
COc1cccc(N2CCN(C(=O)c3ccc(CSc4nc5ccncc5[nH]4)cc3)CC2)c1	-19%	-87*	-14%	?	-20%
O=C(Nc1ccc2c(c1)OCCO2)c1ccc(Cl)c(S(=O)(=O)N2CCOCC2)c1	?	-30	-18%	nt	-9%
O=C(CN1C(=O)/C(=C/c2ccccc2)SC1=S)NC1C=CS(=O)(=O)C1 (stereo unspecified)	-10%	?	-1%	11%	-26%
COc1ccc(-c2sc3ccccc3c2-c2ccc(OCCN(C)C)cc2)cc1	?	9	?	?	?
O=C(c1cn(-c2ccccc2)nc1-c1cccs1)N1CCN(c2ccccc2)CC1	4%	nt	nt	7.1µM*	nt
Cc1cc(O)c(C(=O)/C=C/c2ccc(Cl)cc2)c(=O)o1	25µM*	101	7%	-7%	-8%
CC(C)C[C@H]1CN([C@@H](CC(C)C)CN2CCCC2CN2C(=S)NC[C@@H]2Cc2ccc(O)cc2)C(=S)N1CC1CCCCC1 (stereo partly specified)	?	-107*	?	-9%	?
Cn1ccsc1=NC(=O)c1ccc(S(C)(=O)=O)c([N+](=O)[O-])c1	?	-6	-12%	10µM*	i
CC(O)/C=C/c1ccc2ccccc2n1 (stereo unspecified)	-2%	?	nt	11µM*	nt
COC(=O)[C@H](C)NC(=O)Nc1cccc(C(F)(F)F)c1	-13%	28	-1%	11%	nt
O=C(Nc1ccc(CN2CCOCC2)cc1)c1ccc(-c2cc(Cl)ccc2Cl)o1	28µM*	?	?	?	?
COc1cccc(/C=C/c2onc(C)c2S(=O)(=O)N2CCC(C(=O)N3CCCCC3)CC2)c1	-11%	?	-10%	nt	i
CCCSc1nnc2c(n1)OC(c1sccc1C)Nc1ccccc1-2 (stereo unspecified)	27%	43	-6%[7.34 µM]	nt	-9%[7.34 µM]
Cc1cccc(NC(=O)CN2C(=O)C(c3ccc(F)cc3)=NC23CCCCCC3)c1C	-32%	11	-22%	nt	-20%
Cc1nc2c(C(=O)NCc3ccccc3)cnn2c(C)c1Cc1ccc(F)cc1	-1%	7	-21%	nt	-24%
CCOC(=O)c1c(CC(C)C)csc1NC(=O)COC(=O)c1ccc(O)cc1	35µM*	-19	-2%	?	-8%
COc1ccc2[nH]c(=O)c(CN(Cc3cccs3)C(=S)Nc3cccc(C)c3)cc2c1	-30%	-66*	-12%	?	-15%
CCOc1ccc(C(=O)NCCn2cc(SCC(=O)Nc3ccccc3)c3ccccc32)cc1	?	-18	-26%	nt	-28%
COc1ccc(CCNc2oc(/C=C/c3ccc(OC)c(OC)c3)nc2C#N)cc1	-16%	5	-6%	nt	-10%
Nc1ncnc2c1ncn2[C@@H]1O[C@H](CO)[C@@H](O)[C@H]1O	-22%	52	0%	?	-12%
O=C(CNc1cccc(Cl)c1)NNC(=S)NCc1ccccc1	-24%	?	1%	?	-18%
CCC(C)c1ccccc1NC(=O)COc1ccc(-c2nnco2)cc1 (stereo unspecified)	-4%	-17	-17%	1%	-6%
CCCN(CCC)c1nc(-c2ccccn2)nc2ccccc12	?	-100*	?	?	4.5µM*
CC(C)c1ccc(/C=N/NC(=O)C(=O)NCCCN2CCOCC2)cc1	-18%	-62*	-19%	?	i
CCc1nnc(NC(=O)C2CC(=O)N(CCc3ccc(F)cc3)C2)s1 (stereo unspecified)	2%	-64*	-6%	8%	-6%
Oc1ccccc1-c1cc(-c2cccc(F)c2)n[nH]1	18%	212	nt	?	nt
C=CCn1c(SCc2nc3ccccc3c(=O)[nH]2)nc2ccccc2c1=O	0%	-61*	-9%	5%	nt
COc1ccc(CN(C)c2ncnc3sccc23)c(OC)c1OC	?	?	?	11µM*	-5%
